Where “and” joins values, the source holds several entries; their conditions need not be identical. Identical values can stand only once. Results filed as inconclusive are left out. Some compounds were tested as several samples or in several runs, with calls that do not always agree. Calls of active or inactive are those of the source. The calls were made as follows: active = hit-call score of the fitted dose curve at least 0.9, where 1 is the maximum; inconclusive = response in the unintended direction; inactive = score below 0.9.
target: Cellular tumor antigen p53 (Homo sapiens) (UniProt P04637); test: TOX21_p53_BLA_p4_ratio: Tox21 HCT-116 p53 Agonism Beta-lactamase Assay, Ratio, Phase 4 (AID 2283601)
Sequence (P04637 whole entry, looked up): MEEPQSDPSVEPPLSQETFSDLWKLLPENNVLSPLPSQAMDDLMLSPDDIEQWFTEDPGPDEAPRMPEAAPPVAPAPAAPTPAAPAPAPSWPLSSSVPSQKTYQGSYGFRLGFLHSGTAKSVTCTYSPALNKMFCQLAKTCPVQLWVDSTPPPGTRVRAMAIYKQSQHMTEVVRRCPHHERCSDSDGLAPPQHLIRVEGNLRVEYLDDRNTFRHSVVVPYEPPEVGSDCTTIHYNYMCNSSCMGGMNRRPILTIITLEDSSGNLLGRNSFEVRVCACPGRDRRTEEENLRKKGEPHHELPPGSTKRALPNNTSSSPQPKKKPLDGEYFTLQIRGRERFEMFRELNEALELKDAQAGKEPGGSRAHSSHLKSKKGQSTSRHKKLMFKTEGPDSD
Procedure, shortened: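 HCT116 cells carrying an inducible beta-lactamase reporter were plated at 4000 cells/well, rested 5 h, then exposed to compounds in DMSO (217-fold dilution) for 16 h at 37C. CCF4-AM substrate was loaded 2 h at room temperature; 460/530 nm emission ratio scored gain-of-signal versus DMSO.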

Compound	AC50	outcome
O=C1OC2(c3cc(Br)c(O)c(Br)c3Oc3c2cc(Br)c(O)c3Br)c2c(Cl)c(Cl)c(Cl)c(Cl)c21	48.7 µM (active) and 26.5 µM (active)	
O=C1c2ccccc2C(=O)N1SC1CCCCC1	76 µM (active)	inactive
CC(CN1c2ccccc2Sc2ccccc21)N(C)C (stereo not given)		inactive
O=C(Cl)c1cccc(C(=O)Cl)c1		inactive
CCCCC/C=C/C=C/C=O		inactive
c1ccc2c(c1)c1cccc3ccc4cccc2c4c31		inactive
CCCCCCCCCCCCN	86.1 µM (active)	inactive
BrC1CCC(Br)C(Br)CCC(Br)C(Br)CCC1Br (stereo not given)	63.7 µM (active) and 50.3 µM (active)	
